# Compound activity deposited in PubChem by several laboratories.
# The list is not random: actives were taken first. Their share in the collection is about 2.2%.
# TROY signal inh = TROY signaling inhibition | inhibition, % at 10 µM | Q293 LMP1-TROYcd NF-kB luciferase reporter, 4 h | actives 0.98% (n = 360,000);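 active means compounds whose plate-normalised and pattern-corrected inhibition of the luciferase reporter signal at the single screening dose is 50% or more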
# LGR2 antag = Drosophila LGR2 receptor signaling inhibition; inhibition, % at 9.99 µM; actives 0.35% (n = 380,000); HEK293 LGR2, CRE-luciferase, bursicon-stimulated, 4 h; AID 720647;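 active means drop in luminescence signal, shown as inhibition above about 50% in the replicate tests, limit read from the data, passing the limit was not always enough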;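 further: agonist challenge used bursicon conditioned medium at about half maximal strength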
# HSP90 inh = inhibitors of HSP90 luciferase refolding in rabbit reticulocyte lysate; luciferase refolding luminescence, 3 h; AID 1789; actives 0.91% (n = 290,000); inhibition, % at 5.6 µM;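 active means inhibition above the screen-wide mean plus 3 SD, computed separately per campaign, cut at about 16% in these data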;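 further: 0% = DMSO wells and 100% = 60 µM geldanamycin wells; inhibitors lower the luminescence because luciferase stays unfolded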
# TWEAK Fn14 block = TWEAK-Fn14 signaling inhibition. TWEAK-stimulated Fn14 reporter cells, luciferase luminescence, 8 h. AID 1159606. actives 2% (n = 360,000). inhibition, % at 10 µM; in the data active means inhibition above about 50%
# An asterisk follows results filed as active; u = inconclusive; x = not tested or not shown.
SMILES,TROY signal inh,LGR2 antag,HSP90 inh,TWEAK Fn14 block
C[C@@H]1CN([C@H](C)CO)S(=O)(=O)c2ccc(-c3cccnc3)cc2O[C@H]1CN(C)Cc1cncnc1,x,-7,x,x
CCN(CC)C(=O)C1c2ccccc2Oc2ccccc21,-14,-7,1,61*
Cc1noc(C)c1NC(=O)N(C)C[C@@H]1OCc2ccccc2-c2ccccc2C(=O)N([C@H](C)CO)C[C@@H]1C,x,2,x,x
O=C(Nc1nc2ccccc2s1)c1ccc2sc([C@H]3C[C@H](O)[C@@H](CO)O3)nc2c1,45,98*,x,64*
O=C(CCl)N(Cc1cc(=O)[nH]c2ccccc12)c1ccccc1,8,34,2,82*
Cc1ccc(NC(=O)Nc2ccc3c(c2)nc(C)n3C)cc1,-30,-69,7,21
O=C(c1cccc(NS(=O)(=O)c2ccccc2)c1)N1CCCC1,5,5,-1,-1
O=C(C[C@@H]1CC[C@H]2[C@@H](COC[C@H](O)CN2C(=O)Nc2ccc(Cl)c(Cl)c2)O1)NCc1ccc(F)cc1,x,1,x,x
CNC[C@@H]1Oc2c(NC(=O)Nc3ccc(OC)cc3)cccc2C(=O)N([C@H](C)CO)C[C@H]1C,x,8,x,x
O=S(=O)(CCSc1nc2ccccc2o1)c1nc2ccccc2s1,67*,u,2,91*
Cc1ccc(S(=O)(=O)NC(=O)c2cccc(Br)c2)cc1,-24,-3,-4,84*
CN(C)C(=O)c1cccc(-c2ccc3n(c2=O)C[C@@H]2N[C@H]3[C@H](C(=O)NC3CCC3)[C@H]2CO)c1,x,28,x,x
Cc1ccc(C)c(N2CCN(C(=O)c3ccc(CS(=O)(=O)c4ccccc4C)o3)CC2)c1,12,x,1,55*
O=C(Nc1ccc(Cl)cc1)N[C@@H]1CC[C@H](CCn2cc(-c3ccccc3F)nn2)O[C@@H]1CO,x,-5,x,x
O=C(CSc1nnc(-c2ccc(Cl)cc2)n1Cc1ccco1)Nc1ccc2c(c1)OCCO2,52*,x,-2,10
CS(=O)(=O)c1ccc(C(=O)OCC(=O)NCc2cccs2)cc1[N+](=O)[O-],24,13,x,92*
COCC(C)n1c(C)cc(C(=O)COC(=O)c2cnc(Cl)c(Cl)c2)c1C (stereo not drawn),4,2,x,-2
CCn1c(/C=C/c2cc(Br)ccc2O)nc2ccccc2c1=O,47,30,-5,63*
O=C(c1cc2ccccc2c(=O)o1)N1CCCc2ccccc21,-10,x,-2,-21
COc1ccc2c3c([nH]c2c1)[C@@H](CO)N(S(=O)(=O)c1cn(C)cn1)CC31CCN(CC2CCCCC2)CC1,x,22,x,x
C[C@H](CO)N1C[C@H](C)[C@@H](CN(C)C(=O)NC2CCCCC2)Oc2ccc(NC(=O)CCC(F)(F)F)cc2CC1=O,x,1,x,x
O=S(=O)(Nc1ccc(C(O)(C(F)(F)F)C(F)(F)F)cc1)c1ccc(Cl)c2nonc12,10,x,x,76*
Cc1ccc(C(=O)NC(=S)Nc2ccc(Oc3ccc(Cl)cc3)cc2)cc1,51*,x,1,1
Cc1ccc(S(=O)(=O)N[C@H]2CC[C@H](CCn3cc(C(C)C)nn3)O[C@H]2CO)cc1,x,0,x,x
CCOc1cc(/C=N/NC(=O)c2cc(-c3cccc(OC)c3)nc3ccccc23)ccc1O,58*,-5,x,78*
SMILES,TROY signal inh,LGR2 antag,HSP90 inh,TWEAK Fn14 block
Oc1ccc(-c2nc3ccccc3s2)cc1,-66,-44,9,35
Cc1nc2ccc(NC(=O)c3cccc(S(=O)(=O)N(C)c4ccccc4)c3)cc2s1,60*,x,1,72*
COc1ccc(NC(=O)Nc2ccc3c(c2)C(=O)N(C)C[C@@H](OC)[C@H](C)CN[C@H](C)CO3)cc1,x,9,x,x
O=C(CN1C(=O)c2ccccc2S1(=O)=O)c1cccc(Br)c1,80*,38,1,99*
O=C(CSc1ccc(Cl)cc1)Nc1cccc(-c2nc3ncccc3o2)c1,67*,x,2,71*
COc1ccc(C#Cc2ccc3c(c2)O[C@@H](CN(C)C(C)=O)[C@H](C)CN([C@@H](C)CO)S3(=O)=O)cc1,x,13,x,x
CC(=O)N(C)C[C@@H]1Oc2cc(-c3ccc(C)cc3)ccc2S(=O)(=O)N([C@@H](C)CO)C[C@H]1C,x,-15,x,x
COc1ccc(CN2CCN(Cc3ccc4ccccc4c3)CC2)cc1OC,18,5,-2,-4
N#Cc1cc2c(nc1SCC(=O)N1CCCCC1)CCCCC2,56*,x,11,41
COc1ccc(C(=O)Sc2ccc(Cl)cc2)cc1OC,5,x,0,57*
CN(C)S(=O)(=O)c1cccc(NC(=O)c2ccc(COc3ccccc3)cc2)c1,58*,8,3,90*
C[C@H](CO)N1C[C@H](C)[C@@H](CN(C)Cc2ccc(-c3ccccc3)cc2)Oc2ccc(NC(=O)Nc3ccccc3)cc2C1=O,x,0,x,x
C[C@H](CO)N1C[C@H](C)[C@H](CN(C)CC2CC2)Oc2c(NS(=O)(=O)c3cccs3)cccc2C1=O,x,5,x,x
O=C(O)c1ccc(N/N=C/c2cccc(F)c2)cc1,-26,-27,3,59*
Cc1cccc2cc(C#N)c(N3CCOCC3)nc12,-18,x,-3,54*
Cc1ccc2oc(=O)c(/C=C(\O)c3ccccc3)nc2c1,-24,-33,3,13
O=C(Nc1cccc(C(F)(F)F)c1)Nc1ccc(N2CCCC2)c(S(=O)(=O)Nc2ccccc2Cl)c1,41,12,0,80*
CCCNC(=O)Nc1ccc2c(c1)C(=O)N(C)C[C@H](OC)[C@@H](C)CN(Cc1ccc(-c3ccccn3)cc1)[C@@H](C)CO2,x,34,x,x
O=C(NC(=S)Nc1cc([N+](=O)[O-])ccc1O)c1ccc2c(c1)OCO2,70*,u,10,71*
Cn1c(/C=C/c2ccccc2)nc2ccccc21,31,80*,14,83*
Cn1cc(C(=O)c2ccc(Cl)cc2)cc1-c1nc2ccccc2n1C,57*,x,0,52*
CCOC(=O)NC(=O)COC(=O)CCCSc1nc2ccccc2s1,27,-12,10,54*
O=C(CSCC(=O)N1CCCCC1)Nc1nc(-c2ccccc2)c(-c2ccccc2)s1,8,8,1,52*
CCOc1ccc(C=NNc2ccc(S(=O)(=O)Nc3ccccc3C(=O)O)cc2[N+](=O)[O-])cc1,24,-6,x,18
